According to PubChem BioAssay AID493169 (National Center for Advancing Translational Sciences (NCATS), 2011):
Records with an inconclusive call do not appear. The source made the active and inactive calls. Calls follow the shape of the dose curve; as a rule, active = well fitted inhibition curve with a large enough effect; inconclusive = small, poorly fitted or top-dose-only effect; inactive = flat fitted curve, though single readings scatter.

Experiment: CHOP2 Reporter Counterscreen Assay for Inhibitors of Ubiquitin-specific Protease USP2a;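 also: activated enterokinase alone at 50 pM in a cell-free format rather than USP2a or CHOP2; nearly all actives have a fitted effect of over 55% in size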
Details: purified enterokinase, fluorogenic substrate, 485/531 nm; series mostly up to 38.3 µM; activity change, negative = inhibition: at the top concentration
In short: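 Fluorescence (485/531 nm) read 10 min after adding 25nM reporter substrate to 50 pM activated EK preincubated 30 min RT with compound; Tris pH 8.0/CaCl2/CHAPS buffer. Data normalized to buffer-alone inhibition; concentration-response curves fitted.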
% is scaled to controls: 0 for no effect and ±100 for the full control effect; potency is read from the fitted curve at half-maximal effect.

SMILES	activity change, negative = inhibition	Potency
C[C@H](CO)N1C[C@H](C)[C@@H](CN(C)S(=O)(=O)c2cn(C)cn2)Oc2ccc(NC(=O)Cn3cnnn3)cc2C1=O	3.59% (inactive)	–
COc1ccc(-n2c(SCC(=O)N3CCN(c4ccccc4)CC3)nc3c(c2=O)SCC3)cc1	-4.64% (inactive)	–
Nc1nc(NCCO)nc(NCC2CCCO2)c1[N+](=O)[O-] (stereo not given)	2.32% (inactive)	–
Cc1ccc(SCC(=O)NCC(C)C)cc1	6.35% (inactive)	–
COC(=O)[C@@]12CCCCN1[C@H](c1ccc(-c3ccc(Cl)c(Cl)c3)cc1)[C@H]1C(=O)N(C)C(=O)[C@H]12	-3.03% (inactive)	–
C=CCSC1=N/C(=C\C=C\c2ccco2)C(=O)S1	–	7.94 µM (active)
CCC(C)NC(=O)C1CN(S(=O)(=O)c2ccccc2)CCN1S(=O)(=O)c1ccccc1 (stereo not given)	-0.106% (inactive)	–
CC(C)(C)C1CCC2(CC1)Nc1cccc3cccc(c13)N2	-1.38% (inactive)	–
Cc1ccc(-c2ccc(CCC(=O)O)n2NC(=O)c2cccs2)cc1	-21.3% (inactive)	–
O=C(Oc1ccccc1C(=O)Nc1ccccc1)c1ccccc1Br	-2.06% (inactive)	–
COc1cc(OC)cc(-c2c(C#Cc3ccsc3)c3cc(-c4ccc(OC)c(F)c4)ccc3n2C)c1	3.47% (inactive)	–
CCn1c(SCC(=O)NCCc2ccccc2)nnc1-c1cccs1	2.03% (inactive)	–
O=C(Nc1ccc(N2CCCC2)cc1)c1cccc(-c2cc3ccccc3oc2=O)c1	-5.21% (inactive)	–
Nc1c(C(=O)NC2CC2)sc2nc3c(c(-c4ccco4)c12)CC/C3=C/c1ccco1	–	2.24 µM (active)
Cc1cc(C)c2c(N=CN(C)C)c(C(=O)N3CCN(c4ncccn4)CC3)sc2n1	3.03% (inactive)	–
CN(C)c1cccc(C(=O)NNC(=O)C23CC4CC(CC(C4)C2)C3)c1	-0.132% (inactive)	–
O=C(Nn1c(SCc2ccc([N+](=O)[O-])cc2)nc2ccccc2c1=O)c1ccc(F)cc1	-0.219% (inactive)	–
CCOC(=O)Cn1c(=O)oc2cc(S(=O)(=O)Nc3cc(Cl)ccc3OC)ccc21	7.82% (inactive)	–
CC1CCCC(NC(=O)C2N(CCCN3CCCC3)C(=O)C3C(C(=O)Nc4ccc(Cl)cc4)C4C=CC32O4)C1C (stereo not given)	-2.85% (inactive)	–
CC1=NN(c2ccc(C)cc2)C(=O)/C1=C/c1ccc(-c2cc([N+](=O)[O-])ccc2O)o1	–	11.2 µM (active)

SMILES	activity change, negative = inhibition	Potency
Nc1c(C(=O)Nc2ccc3c(c2)OCCO3)nnn1CCc1ccccc1	-1.84% (inactive)	–
CC(=O)c1ccc2c(c1)C1C=CCC1C(C(=O)O)N2 (stereo not given)	–	11.2 µM (active)
CCCn1c(NC(=O)c2ccc(Br)cc2)nc2ccccc21	1.65% (inactive)	–
Cc1c2c(=O)n(-c3nc4ccccc4s3)nc-2cc(O)n1Cc1ccccc1	–	11.2 µM (active)
O=C1CS/C(=C/C(=O)c2ccccc2)N1	0.0345% (inactive)	–
O=C(NC1CCCC1)C1C2C=CC(C2)C1C(=O)N1CCOCC1 (stereo not given)	4.28% (inactive)	–
C=CCOc1cccc(C2C(C(=O)c3ccco3)=C(O)C(=O)N2CCN(CC)CC)c1 (stereo not given)	2.38% (inactive)	–
Cc1ccccc1NC(=O)CSc1nnc(-c2ccco2)c(-c2ccco2)n1	8.04% (inactive)	–
O=C1CCCc2nc(N3CCN(c4ccccc4)CC3)ncc21	3.25% (inactive)	–
CC(C)CCn1c(CN2CCN(C(=O)c3ccco3)CC2)nc2c1c(=O)n(C)c(=O)n2C	12.8% (inactive)	–
S=c1[nH]nc(-c2cc(-c3ccco3)[nH]n2)n1-c1cccc2ccccc12	-21.8% (inactive)	–
O=C(COC(=O)c1ccc(F)c(S(=O)(=O)N2CCOCC2)c1)c1ccccc1	0.0433% (inactive)	–
CC1CCCCN1CCNC(=O)CC1Oc2ccccc2NC1=O (stereo not given)	-1.06% (inactive)	–
O=S(=O)(Nc1cccc(-c2cn3c(n2)SCC3)c1)c1ccc(F)cc1F	0.249% (inactive)	–
Cc1cc2c(c(=O)n1CC1CCCO1)C(c1ccco1)C(C#N)=C(N)O2 (stereo not given)	1.78% (inactive)	–
CC(OC(=O)CN(C)S(=O)(=O)c1ccc(Cl)cc1)C(=O)Nc1ccc(N2CCOCC2)cc1 (stereo not given)	1.51% (inactive)	–
COC(=O)C1CCN(C(=O)COC(=O)CC(NC(N)=O)c2ccc(Cl)cc2)CC1 (stereo not given)	2.03% (inactive)	–
CC(C)c1ccc(Nc2nnc(SCC(=O)c3nnc(-c4ccccc4)o3)s2)cc1	–	5.01 µM (active)
Cc1nc2n(n1)CC(O)CS2 (stereo not given)	1.03% (inactive)	–
Oc1ccccc1/C=N/Nc1ncc(Br)cn1	-2.82% (inactive)	–
